The results in this text go back to patent US20150152398, “Endoribonuclease and Methods of Use Thereof” (The Regents of the University of California, published 2015).

The target of this experiment is T1, TtCas6A R129A (Thermus thermophilus HB8, R129A).
T1 chain: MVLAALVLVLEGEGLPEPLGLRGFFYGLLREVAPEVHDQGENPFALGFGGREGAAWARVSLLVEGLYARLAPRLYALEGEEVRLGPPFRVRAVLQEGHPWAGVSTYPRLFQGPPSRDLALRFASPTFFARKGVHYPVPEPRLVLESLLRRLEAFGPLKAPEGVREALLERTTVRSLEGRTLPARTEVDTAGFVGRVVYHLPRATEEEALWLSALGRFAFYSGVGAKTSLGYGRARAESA
The experiment is described as follows: EMSA; Kd in FIG. 24D only. Conditions: chain copies: 2 inferred; label: 5'-32P (EMSA); hairpin; ssRNA. The text has this:
FIG. 22 illustrates that TtCas6A and TtCas6B both cleave repeats R1 and R3 and retain their cleaved products. (A) Sequences and predicted secondary structures of T. thermophilus CRISPR repeats. Sites of cleavage are indicated with blue arrows. TtCas6e (TTHB192) cleaves repeat R2, while TtCas6A (TTHA0078) and TtCas6B (TTHB231) both cleave repeats R1 and R3. (B) Cleavage product binding affinities of TtCas6A and TtCas6B enzymes. Maltose binding protein (MBP)-fused TtCas6A or TtCas6B were bound to in 5′-radiolabelled, vitro transcribed R1 and R3 RNAs. Bound and unbound fractions were resolved by electrophoresis on a native polyacrylamide gel and visualized by phosphorimaging. The data for these and all subsequent binding assays were fit with standard binding isotherms (solid line). Error bars on each data point denote standard error of the mean (SEM) from three independent experiments. (C) Experiments to confirm single turnover. RNA cleavage assays were carried out at indicated protein:RNA ratios. RNA cleavage was monitored using denaturing polyacrylamide gel electrophoresis. The data from these and all subsequent endoribonuclease activity assays were fit with single exponential curves to yield first-order rate constants. (Top to bottom: FIG. 22A, SEQ ID NOs: 1, 2, 55).
To test the importance of the stem sequence for substrate RNA recognition by TtCas6A, a series of EMSAs was performed using R1 repeat-derived RNAs that carried single base pair substitutions (C-G→A-U). All mutant RNAs contained the complete 5′ segment and additional two nucleotides downstream of the cleavage site. Compared to the wild-type RNA, substitution of any of the four C-G base pairs in the stem led to about five-fold decrease in affinity (FIG. 24C). This is consistent with the observation that the lower three C-G base pairs are specifically read out by Arg129. The binding defect observed upon mutation of the closing (uppermost) base pair could be due to loss of stability of the stem-loop structure, which is determined by the closing base-pair (Serra et al, 1993). To further investigate the protein determinants of RNA binding, we tested the TtCas6A mutants H37A and R129A and performed binding assays using substrates R1 and R3 (FIG. 24D).
A general note: Mobility shift assays separate free from complexed probe on a gel.
As for GUUGCAAGGGAUUGAGCCCCGUAAGGGGAUUGCGAC, the binding signal is ~260 fold lower affinity than WT.
Under GUUGCAAACCUCGUUAGCCUCGUAGAGGAUUGAAAC stands ~290 fold lower affinity than WT.
